Several values for one entry are separate records, joined by “and”; a condition that tells them apart may be missing. Identical values can stand only once. Records with an inconclusive call do not appear. Entries that show only a call come without a potency. Some compounds were tested as several samples or in several runs, with calls that do not always agree. Activity calls are given as the source filed them. Calls follow the shape of the dose curve; as a rule, active = well fitted cell-killing curve with a large enough effect in the repeat runs; inconclusive = weak or mixed curves, or effect the other way; inactive = no such curve, though single readings can be large or run the other way.
Potency is read from the fitted curve at half-maximal effect.

The nature of this assay: qHTS assay to identify small molecule antagonists of the sonic hedgehog signaling (Shh) pathway - cell viability counter screen (AID 1259367). Also: nearly all actives have a fitted effect of over 55% in size. The conditions noted are these: NIH/3T3 Gli1-Luc viability, CellTiter-Fluor, 24 h; series mostly up to 92.4 µM. In a few lines: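 Viability was read by CellTiter-Fluor fluorescence in the same wells, reagent added 23 hr into compound treatment and incubated 1 hr at 37C. The 3T3 Gli1-Luc reporter cells (2,000/well) received conditioned medium after compound and ran 24 hr.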
In general terms: In qHTS, concentration-response curves come from the screen itself.
Take `CNC(=O)Oc1cccc2ccccc12`: the Potency result was “inactive”.
Turning to `O=C(O)C1C(C(=O)O)C2(Cl)C(Cl)=C(Cl)C1(Cl)C2(Cl)Cl` (configuration not stated), the Potency entry is “inactive”.
Regarding `c1ccc2c(c1)CCCC2`, the Potency entry was “inactive”.
Take `O=[N+]([O-])c1ccc(Cl)cc1`: the Potency result is “inactive”.
For `CC(C)(C)C(=O)CCl` the value was “inactive”; for `Nc1nc(N)nc(NC2CC2)n1`, “inactive”; for `CN(C)C(=O)C(c1ccccc1)c1ccccc1`, “inactive”.
With `C/C=C/c1ccc2c(c1)OCO2`, the Potency result was “inactive”.
With `Sc1ccccc1`, the Potency result is “inactive”.
Turning to `CCSC(=O)N1CCCCCC1`, the Potency entry is “inactive”.
`C=CC(=O)OCC(CC)CCCC` (configuration not stated): the Potency entry is “inactive”.
Take `O=[N+]([O-])c1cc([As](=O)(O)O)ccc1O`: the Potency entry is “inactive”.
For `CCOc1ccc(N)cc1` the value was “inactive”.
As to `Nc1ccc(N)cc1`, the Potency was 61.4 µM (active) and 54.5 µM (active) and inactive.
Turning to `CCNc1nc(Cl)nc(NC(C)C)n1`, the Potency entry was “inactive”.
For `C=CC#N` the value was “inactive”; for `Cc1cc(Cl)ccc1OC(C)C(=O)O` (configuration not stated), “inactive”; for `CCCCC(CC)C(=O)Cl` (configuration not stated), “inactive”.
For `COc1cc(-c2ccc(N)c(OC)c2)ccc1N` the value was “inactive”.
For the compound `O=P1(NCCCl)OCCCN1CCCl` (configuration not stated), the Potency result was “inactive”.
For `O=C(O)C(Br)Br` the value was “inactive”; for `[N-]=[N+]=CC(=O)OC[C@H](N)C(=O)O`, “inactive”.

The record behind these values is PubChem BioAssay (Tox21).
